# PubChem BioAssay AID463173 (ICCB-Longwood Screening Facility, Harvard Medical School, 2010)
# Among all 52,000 compounds or so, about 4,300 (8.3%) were called active. The full list was thinned out, with actives kept by preference. A number with no mark means an inactive call. No stated cut-off is given here; in the data, active means survival mostly below about 52% (no sharp cut-off); inactive means mostly above about 56%.
# System: DeltatarO mutant
# Test: growth inhibition of S. aureus wild type versus tarO mutant, primary screen, teichoic acid synthesis inhibitors, RN4220, OD600 (AID 463173)
# Settings: OD600, 18 h, hits give low values, screened at 18.75 µg/mL (by protocol)
row,SMILES,survival
1,COc1ccc(CCNC(=O)c2ccc3c(c2)OCO3)cc1,110%
2,Cc1cccc(CN2C(=O)c3ccccc3S(=O)(=O)c3ccc(C(=O)N4CCN(c5cc(C)ccc5C)CC4)cc32)c1,74%
3,CCOC(=O)c1cc(-c2ccc(F)cc2)n(CCC(=O)Nc2nc3cc(C)c(C)cc3s2)c1C,85%
4,Cc1cc(C)n(CCC(=O)Nc2ccc(Cl)cc2)n1,87%
5,O=C(NCc1ccc(Cl)cc1)c1cnc2sc(N3CCOCC3)nn2c1=O,52% (active)
6,COc1ccc(S(=O)(=O)N(CCc2ccccc2)CC(=O)Nc2cc(C)ccc2C)cc1,48%
7,CCOc1ccc(NC(=O)CSc2cn(CC(=O)N3CCCCCC3)c3ccccc23)cc1,95%
8,COc1ccc(CCNC(=O)Cn2nc(-c3ccc(Cl)cc3)ccc2=O)cc1OC,75%
9,COc1ccccc1C(=O)Oc1c(Sc2ccccc2)c(C)nn1-c1ccccc1,62%
10,CCOC(=O)Nc1cccc(C(=O)O)c1,71%
11,O=C(CCCCCn1c(=O)[nH]c2ccsc2c1=O)NCc1ccccc1,89%
12,Cc1ccc(NS(=O)(=O)c2c(C(=O)N3CCC(C)CC3)c(C)n(C)c2C)cc1Cl,126%
13,Cc1ccc2nc(N3CCN(c4cccc(Cl)c4)CC3)c3nnnn3c2c1,88%
14,Cc1ccc(C)c(NC(=O)Nc2csc3c2CCCC3)c1,75%
15,CCCN1C(=O)C(Cc2nc3ccccc3c(=O)n2-c2cccc(C)c2)c2ccccc21 (centres undefined),36% (active)
16,COc1ccc(-c2nc3cc(C)ccn3c2NC(=O)c2ccc(F)cc2)cc1,37% (active)
17,O=C(Nc1ccc(Cl)cc1)c1cc2c(Cl)nc3ccccc3c2s1,94%
18,COc1ccc(CCNC(=O)Cn2c(=O)n(-c3ccc(C)c(C)c3)c(=O)c3c(C)c(C)sc32)cc1OC,64%
19,Cc1cc(C)cc(NC(=O)c2cnn(-c3ccc(C)c(C)c3)c2C2CCNCC2)c1,78%
20,Cc1nc(C)c(-c2ccc(SCC(=O)Nc3ccc(Br)cc3)nn2)s1,101%
21,CCC(=O)Nc1ccc(-c2nc3ccc(NC(=O)CC)cc3[nH]2)cc1,66%
22,COC(=O)c1ccccc1NC(=O)CCc1c(C)nc2cc(-c3ccc(Cl)cc3)nn2c1C,41% (active)

row,SMILES,survival
1,CCOC(=O)c1ccc(N2CCN(c3ccc(F)cc3)CC2)c(NC(=O)Nc2cccc(OC)c2)c1,70%
2,C=C(C)CSc1nc2sc3c(c2c(=O)n1-c1ccccc1)CC(C(C)C)OC3 (centres undefined),76%
3,CCOc1ccc(CCNC(=O)c2ccc(CSCc3ccccc3C)o2)cc1OCC,112%
4,COc1ccc(C)cc1N(CC(=O)N1CCC(C)CC1)S(=O)(=O)c1ccc(C)cc1,55% (active)
5,CCOC(=O)c1cnc2ccccc2c1NCCc1ccc(OC)c(OC)c1,33% (active)
6,Cc1oc2ccc(O)c(CN3CCN(Cc4ccccc4)CC3)c2c1C(=O)Nc1cccc(Cl)c1C,72%
7,CN(Cc1ccc(F)cc1)S(=O)(=O)c1nnc(NC(=O)c2ccccc2)s1,102%
8,Cc1cc(C)cc(NC(=O)c2cc(S(=O)(=O)N3CCc4ccccc43)cn2C)c1,63%
9,COc1ccccc1CNC(=O)c1ccc2c(c1)N(Cc1ccc(C)cc1)CCS2,83%
10,CCCNC(=O)CCn1nc(-c2ccccc2)c2ccccc2c1=O,70%
11,Cc1ccccc1C(=O)Nc1nnc(S(=O)(=O)N(C)Cc2ccc(Cl)cc2)s1,102%
12,CCOc1ccccc1CC1C(=O)Nc2ccc(Br)cc21 (centres undefined),59%
13,COc1ccc(-c2nnc(SCC(=O)NC3CCCC3)nc2-c2ccc(OC)c(OC)c2)cc1OC,47% (active)
14,COc1ccccc1CCNC(=O)CCn1c(=O)c2cccn2c2ccc(F)cc21,44% (active)
15,CN1CCN(CCCNC(=O)c2cnn(-c3ccccc3)c2-n2cccc2)CC1,87%
16,CCc1ccc(CN2C(=O)c3ccccc3C2C(=O)NC2CCCCCC2)cc1 (centres undefined),75%
17,CCCCOC(=O)c1ccc(NC(=O)Cc2coc3c(C)c(C)ccc23)cc1,79%
18,Cc1ccc(C)c(N2CCN(C(=O)c3ccc4c(Cl)c5c(nc4c3)CCCC5)CC2)c1,98%
19,Cc1ccc(Cl)cc1Nc1nn2c(=O)c3ccc(C(=O)N4CCCC(C)C4)cc3nc2s1 (centres undefined),73%
20,CCOC(=O)C1=C(CS(=O)(=O)c2ccc(Br)cc2)NC(=O)NC1c1ccccc1 (centres undefined),80%
21,CCOC(=O)c1c(C)[nH]c(C)c1S(=O)(=O)NCC(=O)NCc1cccc(Br)c1,130%
22,CCOc1ccc2nc(NC(=O)c3nc(SCc4ccc(C)cc4)ncc3Cl)sc2c1,54%
